Test results: PubChem BioAssay (NCATS)
Unmarked numbers belong to inactive results. No rule for the calls is given here.

Tested on: HIV-1 nucleocapsid protein NCp7 (binding to TG oligonucleotide)
Experiment: HIV Nucleocapsid (AID 346);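 also: potency is for inhibitors that block NC binding and lower polarization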
Details: HIV-1 NC / fluorescein-TGTGTGTG probe, fluorescence polarization
Method in brief: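 Fluorescence polarization binding of 100 nM HIV-1 NC to 10 nM fluorescein-labelled TG4xF oligonucleotide. Buffer was Hepes pH 7.5 with 250mM NaCl, 1uM ZnCl2, TCEP and 2-mercaptoethanol. Compounds were incubated 1 hr at room temperature before the read.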
Potency is read from the fitted curve at half-maximal effect.

| SMILES | Potency |
| --- | --- |
| Cc1noc(C)c1-c1ccc2ncnc(Nc3ccc(F)cc3)c2c1 | > 20 µM |
| N#CCCn1c(=O)c(-c2ccc(F)cc2)nc2cnc(Oc3cccc(Cl)c3)nc21 | > 20 µM |
| CC(=O)NCCNc1nc(-c2ccccc2CN(C)C)nc2ccccc12 | > 20 µM |
| COCCn1c(=O)c(-c2ccc(F)cc2)nc2cnc(N(C)C)nc21 | > 20 µM |
| COc1ccc(CNc2cc(-c3ccccc3OC)ncn2)c(OC)c1 | > 20 µM |
| COc1ncc2nc(C)c(=O)n(C[C@H]3CCCO3)c2n1 | > 20 µM |
| COC(=O)N1CCC2(CC1)CN(c1cccc(-c3ccccc3)c1)C2 | > 20 µM |
| COC(=O)N1CCC2(CC1)CN(c1ccccn1)C2 | > 20 µM |
| N#Cc1ccc(CN2CCCC3(CCN(C(=O)c4ccco4)CC3)C2)cc1 | > 20 µM |
| COCC(=O)N1CCC2(CCCN(c3cccc(-c4ccccc4)c3)C2)CC1 | > 20 µM |
| CN1CCN(c2ncc3nc(-c4ccc(Cl)cc4)c(=O)n(C)c3n2)CC1 | > 20 µM |
| CCNc1ncc2nc(-c3ccccc3)c(=O)n(Cc3cccs3)c2n1 | > 20 µM |
| COC(=O)N1CCC2(CCCN(Cc3ccccc3OC)C2)CC1 | > 20 µM |
| COc1cccc(-c2cncnc2NCc2ccccc2)c1 | > 20 µM |
| COCC(=O)N1CCC2(CCCN(Cc3ccccc3)C2)CC1 | > 20 µM |
| CCNc1ncc2nc(-c3cc(F)cc(F)c3)c(=O)n(Cc3cccs3)c2n1 | > 20 µM |
